Reference: PubChem BioAssay (NCI)
This is part of a sample that, as a whole, favours compounds with a hit. Of some 79,000 tested, about 15% had one in any assay. Active and inactive are the calls of the source. Cut-off read from the data, not from the text of the source: active = growth inhibition above about 70%; inactive = the rest.

How the values were obtained:
[1] = NCI Yeast Anticancer Drug Screen. Data for the rad52 strain (AID 147);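 note: 0% = growth of vehicle-treated control cultures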; settings: S. cerevisiae rad52 mutant growth inhibition, stronger effect = higher value
In short: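 Yeast strain carrying a DNA damage repair alteration was exposed to test compounds. Growth inhibition was measured relative to vehicle-treated controls.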

[2] = NCI Yeast Anticancer Drug Screen. Data for the wt1 strain (AID 149);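 note: 0% = growth of vehicle-treated wt1 cultures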; settings: S. cerevisiae wt1 strain (SPY 50644) growth inhibition, stronger effect = higher value
In short: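 The wt1 strain was treated with compounds, and growth was compared with vehicle-treated cultures to give inhibition.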

[3] = NCI Yeast Anticancer Drug Screen. Data for the rad50EPP+ strain (AID 151);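 note: 0% = growth of vehicle-treated control cultures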; settings: S. cerevisiae rad50 mutant strain, stronger effect = higher value
In short: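 Yeast strain carrying rad50 alteration (rad50EPP+) exposed to compounds; growth inhibition measured relative to vehicle-treated controls.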

[4] = NCI Yeast Anticancer Drug Screen. Data for the mgt1 strain (AID 153); settings: S. cerevisiae mgt1 mutant growth inhibition, stronger effect = higher value
In short: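 Yeast mgt1 strain (DNA repair/cell-cycle alteration panel) exposed to compounds; growth inhibition measured relative to vehicle-treated controls.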

[5] = NCI Yeast Anticancer Drug Screen. Data for the rad50 strain (AID 155);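 note: 0% = growth of vehicle-only cultures of the same strain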; settings: S. cerevisiae rad50 strain growth inhibition, stronger effect = higher value
In short: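 Cells are treated with compound, grown, and their growth is then scored against vehicle-only cultures of the same repair-deficient yeast strain.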

[6] = NCI Yeast Anticancer Drug Screen. Data for the mec2-1 strain (AID 157); settings: S. cerevisiae mec2-1 strain, stronger effect = higher value
In short: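 mec2-1 yeast strain, carrying an alteration in DNA damage repair or cell cycle control, was exposed to compounds; growth inhibition was measured relative to vehicle-treated controls.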

[7] = NCI Yeast Anticancer Drug Screen. Data for the rad14 strain (AID 159);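 note: 0% = growth of vehicle-treated control cultures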; settings: S. cerevisiae rad14 strain growth inhibition, stronger effect = higher value
In short: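 Readout: yeast growth inhibition, referenced to vehicle-only cultures. Strain bears a defined alteration in DNA damage repair.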

[8] = NCI Yeast Anticancer Drug Screen. Data for the cln2 rad14 strain (AID 165);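 note: 0% = growth equal to vehicle treated cultures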; settings: S. cerevisiae cln2 rad14 strain, stronger effect = higher value
In short: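 Yeast carrying cln2 and rad14 alterations (cell cycle control and DNA damage repair) were exposed to compounds. Growth inhibition was measured against vehicle-treated controls.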

[9] = NCI Yeast Anticancer Drug Screen. Data for the bub3 strain (AID 167); settings: S. cerevisiae bub3 mutant strain, stronger effect = higher value
In short: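 Part of a panel of yeast mutants defective in DNA damage repair or cell cycle regulation. Each strain is grown with compound, and inhibition is calculated relative to solvent-treated cultures.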

[10] = NCI Yeast Anticancer Drug Screen. Data for the wt2 strain (AID 169);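 note: 0% = growth of vehicle-treated yeast cultures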; settings: S. cerevisiae wt2 strain growth inhibition, stronger effect = higher value
In short: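 Yeast cells were exposed to test compounds, and growth inhibition was measured relative to vehicle-treated controls.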

[11] = NCI Yeast Anticancer Drug Screen. Data for the mlh1 strain (AID 171);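 note: 0% = growth of vehicle-treated control cultures of the same strain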; settings: S. cerevisiae mlh1 strain growth inhibition, stronger effect = higher value
In short: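 Yeast carrying a defined genetic alteration in DNA damage repair or cell cycle control were exposed to test compounds. Growth inhibition was measured relative to vehicle-treated controls.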

[12] = NCI Yeast Anticancer Drug Screen. Data for the sgs1 strain (AID 173);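 note: 0% = growth of vehicle-only control cultures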; settings: S. cerevisiae sgs1 mutant, stronger effect = higher value
In short: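 Yeast mutant strains carrying defined defects in DNA damage repair or cell cycle control were exposed to test compounds. Growth inhibition was scored against vehicle-treated controls.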

[13] = NCI Yeast Anticancer Drug Screen. Data for the mlh1 rad18 strain (AID 175); settings: S. cerevisiae mlh1 rad18 strain growth inhibition, stronger effect = higher value
In short: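 Growth inhibition of the yeast strain was measured after compound exposure and expressed relative to vehicle-treated controls. The strain carries defined defects in DNA damage repair.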

[14] = NCI Yeast Anticancer Drug Screen. Data for the rad18 strain (AID 177); settings: S. cerevisiae rad18 mutant growth inhibition, stronger effect = higher value
In short: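 Yeast carrying a defined DNA damage repair alteration were exposed to compounds. Growth inhibition was expressed relative to vehicle-treated controls.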

[15] = at 5.0 µM (retest, dose inferred, filed as 0.5)
[16] = at 50.0 µM (retest, dose inferred, filed as 5.0)

Measured: growth inhibition

CCCCCCCCCCCC1=C(O)C(=O)C=C(O)C1=O
inactive: [1]; at 1.2 µM -7% | [1]; at 3.7 µM -2% | [1]; at 11.0 µM 68% | [2]; at 1.2 µM -4% | [2]; at 3.7 µM -7% | [2]; at 11.0 µM 64% | [3]; at 1.2 µM -5% | [3]; at 3.7 µM -14% | [3]; at 11.0 µM 31% | [4]; at 1.2 µM -3% | [4]; at 3.7 µM -5% | [4]; at 11.0 µM 22% | [5]; at 1.2 µM -15% | [5]; at 3.7 µM -15% | [5]; [15] 32% | [5]; at 11.0 µM 36% | [5]; at 50.0 µM 46.5% | [6]; at 1.2 µM -7% | [6]; at 3.7 µM -4% | [6]; [15] 9% | [6]; at 11.0 µM 63% | [6]; at 50.0 µM 37.9% | [7]; at 1.2 µM 2% | [7]; at 3.7 µM 0% | [8]; [15] -11% | [8]; at 50.0 µM 35.9% | [9]; at 1.2 µM -10% | [9]; at 3.7 µM -4% | [9]; at 11.0 µM 54% | [9]; at 50.0 µM 57% | [10]; at 1.2 µM 3% | [10]; at 3.7 µM 8% | [11]; at 1.2 µM -12% | [11]; at 3.7 µM -9% | [11]; at 11.0 µM 37% | [12]; at 1.2 µM -19% | [12]; at 3.7 µM -11% | [12]; at 11.0 µM 46% | [13]; [15] 41% | [14]; at 1.2 µM -9% | [14]; at 3.7 µM -6% | [14]; at 11.0 µM 64%
active: [1]; at 33.0 µM 88% | [1]; at 100.0 µM 94% | [2]; at 33.0 µM 94% | [2]; at 100.0 µM 91% | [3]; at 33.0 µM 79% | [3]; at 100.0 µM 84% | [4]; at 33.0 µM 89% | [4]; at 100.0 µM 91% | [5]; at 33.0 µM 94% | [5]; [16] 79% | [5]; at 100.0 µM 93% | [6]; at 33.0 µM 94% | [6]; [16] 90% | [6]; at 100.0 µM 95% | [7]; at 11.0 µM 80% | [7]; at 33.0 µM 96% | [7]; at 100.0 µM 80% | [8]; [16] 88% | [9]; [15] 81% | [9]; at 33.0 µM 96% | [9]; [16] 89% | [9]; at 100.0 µM 95% | [10]; at 11.0 µM 79% | [10]; at 33.0 µM 96% | [10]; at 100.0 µM 81% | [11]; at 33.0 µM 93% | [11]; at 100.0 µM 91% | [12]; at 33.0 µM 95% | [12]; at 100.0 µM 89% | [13]; [16] 90% | [13]; at 50.0 µM 72.3% | [14]; at 33.0 µM 95% | [14]; at 100.0 µM 92%
